Screens from PubChem BioAssay.
Compounds with a hit are over-represented: about 22% of the library has one in this group of screens.
LmPK inhibitor = inhibitors of Leishmania mexicana pyruvate kinase; 290,000 compounds, 0.37% hits; purified LmPK, Kinase-Glo ATP luminescence, 1 h; Potency, µM (series often up to 57.5 µM), for inactives: at the top dose activity change, negative = inhibition, hits mostly inhibitors; note: potency is the fitted concentration of half-maximal effect; % is set by controls: 0 for no effect and ±100 for the full control effect
Target sequence (Q27686 whole entry, looked up): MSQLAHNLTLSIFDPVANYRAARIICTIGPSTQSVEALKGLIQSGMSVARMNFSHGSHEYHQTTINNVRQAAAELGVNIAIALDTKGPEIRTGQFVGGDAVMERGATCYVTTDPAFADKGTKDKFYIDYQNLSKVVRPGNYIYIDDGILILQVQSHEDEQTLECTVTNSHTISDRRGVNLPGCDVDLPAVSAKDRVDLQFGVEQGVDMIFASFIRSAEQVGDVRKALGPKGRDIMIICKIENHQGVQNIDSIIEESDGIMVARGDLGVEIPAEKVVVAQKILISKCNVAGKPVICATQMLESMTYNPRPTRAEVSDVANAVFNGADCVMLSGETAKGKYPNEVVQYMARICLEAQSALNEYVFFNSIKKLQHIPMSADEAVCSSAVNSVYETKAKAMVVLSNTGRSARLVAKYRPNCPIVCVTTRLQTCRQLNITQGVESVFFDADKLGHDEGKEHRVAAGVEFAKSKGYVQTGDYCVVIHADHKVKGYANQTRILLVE
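ATP generated from ADP (0.1 mM) and PEP (0.5 mM) by 0.1 nM LmPK over 1 h at room temperature (pH 7.2 imidazole buffer) was detected by coupled luciferase luminescence. Values were normalized to uninhibited and no-enzyme wells.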
Pf growth 96h = P. falciparum growth inhibition at 96 hours; P. falciparum luciferase reporter growth, 96 h; Potency, µM (top dose mostly 28.7 µM), for inactives: at the highest dose activity change, negative = inhibition, actives largely listed as inhibitors; 320,000 compounds, 6.9% hits; AID 504834; note: potency is the fitted concentration of half-maximal effect; % is set by controls: 0 for no effect and ±100 for the full control effect
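P. falciparum expressing integrated firefly luciferase grown in erythrocytes (2% hematocrit, 0.05% parasitemia final) with compounds for 96 hours at 37 C, 5% CO2. Growth inhibition read as loss of luminescence after adding luciferase detection reagent.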
Pf growth 48h = P. falciparum growth inhibition at 48 hours (one generation); 310,000 compounds, 5.9% hits; Potency, µM (doses to about 28.7 µM), without a hit: at the highest dose activity change, negative = inhibition, hits mostly inhibitors; P. falciparum luciferase growth in erythrocytes, 48 h; note: potency is the fitted concentration of half-maximal effect; % is set by controls: 0 for no effect and ±100 for the full control effect
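Luciferase-expressing parasites in RBCs, 2% Hct / 0.1% parasitemia final; RPMI 1640 + 0.5% Albumax; 37 C, 5% CO2, one generation; luminescence read-out, lower signal = inhibition.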
CHX counter = counter-screen for Shiga toxin inhibitors: cycloheximide protein synthesis inhibition | cell reporter, cycloheximide protein synthesis inhibition counterscreen | max response, % | 300,000 compounds, 12% hits | AID 2314; in the data active = max response mostly above about 13%, no sharp cut-off; inactive = mostly below about 14%; note: read at 38.3 µM for the half of the compounds with a filed dose; 0% is about no effect
Shiga toxin inh = Shiga toxin inhibition. Vero cells, Shiga toxin protein synthesis inhibition reporter. AID 2315. inhibition, % at 38.7 µM. 290,000 compounds, 9.2% hits; in the data active = inhibition mostly above about 28%, no sharp cut-off; inactive = mostly below about 43%; note: 0% is about no effect
* marks the source's active call; other numbers are inactive results; [ ] = dose if it differs, or a comment. Unless noted, calls come from the whole dose curve; as a rule, active = well fitted inhibition curve with a large enough effect; inconclusive = small, poorly fitted or top-dose-only effect, or another doubt; inactive = no such curve, though single readings can be large or run the other way.

`O=C(CN1CCN(Cc2ccccc2)CC1)N/N=C/c1ccc(Br)s1` gave LmPK inhibitor 1%, Pf growth 96h -3%, Pf growth 48h -8%, CHX counter 7 and Shiga toxin inh 11.
Screening CC(=O)NC1=NN(C(C)=O)C(c2ccc(C(C)C)cc2)S1 (stereo not given) returned LmPK inhibitor -1%, Pf growth 96h -28%, Pf growth 48h 8%, CHX counter 16* and Shiga toxin inh 5.
`O=C(N/N=C1\CCc2ccccc21)c1ccc(O)cc1` gave LmPK inhibitor inconclusive, Pf growth 96h 42%, Pf growth 48h 67%, CHX counter 43* and Shiga toxin inh 57*.
Screening Cn1cc(CC(=O)N2CCN(c3ccccc3F)CC2)c2ccccc21 returned LmPK inhibitor 1%, Pf growth 96h inconclusive, CHX counter -5 and Shiga toxin inh 1.
For O=C(CN(Cc1ccco1)C(=O)CNS(=O)(=O)c1ccc(Cl)cc1)NCC1CCCO1 (stereo not given) the results were LmPK inhibitor -2%, Pf growth 96h 0%, Pf growth 48h 1.9µM*, CHX counter -2 and Shiga toxin inh 2.
For COc1ccccc1C/C(N)=N/OC(=O)c1ccco1 the results were LmPK inhibitor -1%, Pf growth 96h 41%, Pf growth 48h 78%, CHX counter 19* and Shiga toxin inh 56*.
COc1ccc2[nH]cc(C(=O)NCCc3ccccc3)c(=O)c2c1 was read as LmPK inhibitor 4%, Pf growth 96h -7%, Pf growth 48h 4%, CHX counter 20 and Shiga toxin inh 28*.
For CCOc1ccccc1OCCn1ncc2ccc(OC)c(OC)c2c1=O the results were LmPK inhibitor -3%, Pf growth 96h inconclusive, Pf growth 48h -11%, CHX counter 18* and Shiga toxin inh 27.
`CCOC(=O)C1CCN(C(=O)C2CCCN(S(=O)(=O)c3ccc(OCC)c(Cl)c3)C2)CC1` (stereo not given) gave Pf growth 96h -4% and Pf growth 48h -14%.
For COc1ccc(NC(=O)c2[nH]c(C)c(C(C)=O)c2C)cc1S(=O)(=O)N1CCOCC1 the results were LmPK inhibitor 4%, Pf growth 96h 0%, Pf growth 48h 4%, CHX counter -3 and Shiga toxin inh -2.
For Cc1ccc(-c2ccc(=O)n(CC(=O)NCCC(C)C)n2)cc1 the results were LmPK inhibitor 3%, Pf growth 96h 27%, Pf growth 48h 5%, CHX counter -2 and Shiga toxin inh -2.
`Fc1ccc2[nH]c3c(N4CCN(C5CCCCC5)CC4)ncnc3c2c1` gave LmPK inhibitor -5%, Pf growth 96h 0%, Pf growth 48h 2.3µM*, CHX counter -6 and Shiga toxin inh -8.
Screening N/C(=N\OC(=O)CCc1ccccc1)c1ccccc1Cl returned LmPK inhibitor -2%, Pf growth 96h inconclusive, Pf growth 48h 10%[5.75 µM], CHX counter 28* and Shiga toxin inh 107*.
For Cc1cc(C)cc(SCc2noc(C(=O)NCc3ccccc3)c2C(=O)NCc2ccccc2)c1 the results were LmPK inhibitor 3%, Pf growth 96h 11%, Pf growth 48h 0%, CHX counter 1 and Shiga toxin inh -3.
S=C(Nc1ccc(Br)cc1)Nc1ccc2c(c1)OCCO2 was read as LmPK inhibitor 3%, Pf growth 96h -69%, Pf growth 48h 95%, CHX counter 58* and Shiga toxin inh 103*.
`O=C(N/N=C/c1c(O)n(CCC2=CCCCC2)c(=S)[nH]c1=O)c1ccccc1` gave LmPK inhibitor 2%, Pf growth 96h 5%, Pf growth 48h 16%, CHX counter 35* and Shiga toxin inh 38*.
CCc1ccc(N2C(=O)CN(Cc3cc(OC)c(OC)c(OC)c3)C2=S)cc1 was read as LmPK inhibitor 6%, Pf growth 96h -19%, Pf growth 48h 4%, CHX counter -3 and Shiga toxin inh -6.
CC(C(=O)NCCc1ccc(Cl)cc1)n1c(=O)c2cccn2c2cccnc21 (stereo not given) was read as LmPK inhibitor 2%, Pf growth 96h 13%, Pf growth 48h 1%, CHX counter -3 and Shiga toxin inh -14.
For CCOC(=O)c1c(-c2cccs2)csc1NC(=O)CNCCN1CCOCC1 the results were LmPK inhibitor -1%, Pf growth 96h 12µM*, Pf growth 48h inconclusive, CHX counter -5 and Shiga toxin inh -1.
Screening CN(C(=O)CSc1nnc(Cc2cccs2)n1C1CC1)C1CCS(=O)(=O)C1 (stereo not given) returned Pf growth 96h -1% and Pf growth 48h inconclusive.
`Cc1ccc2nc(-c3ccc(N4C(=NC(=O)CCC(=O)O)SC5CS(=O)(=O)CC54)cc3)sc2c1` (stereo not given) gave LmPK inhibitor 13%, Pf growth 96h 159%, Pf growth 48h 126%, CHX counter 37* and Shiga toxin inh 124*.
For CSc1nc2ccc(NC(=O)CSc3nnc(N)s3)cc2s1 the results were LmPK inhibitor 0%, Pf growth 48h 69%, CHX counter 33* and Shiga toxin inh 49.
Cc1ccccc1NC(=O)C(C)O/N=C/c1cccc([N+](=O)[O-])c1 (stereo not given) was read as LmPK inhibitor 4%, Pf growth 96h inconclusive, CHX counter 1 and Shiga toxin inh -3.
For COc1ccc(NC(=O)CSc2nnc3ccc(-c4cccnc4)nn23)c(OC)c1 the results were Pf growth 96h -17% and Pf growth 48h -16%.
Screening CN(C(=O)COC(=O)C1CSC2(C)CCC(=O)N12)c1ccccc1 (stereo not given) returned Pf growth 96h 7% and Pf growth 48h -19%.
For CCOC(=O)CSC1=NC(=O)/C(=C/c2ccc(Br)cc2)S1 the results were LmPK inhibitor -6%, Pf growth 96h -3%, Pf growth 48h 153%, CHX counter 30* and Shiga toxin inh 60*.
`COc1ccccc1NC(=O)c1ccc2nc(C)sc2c1` gave LmPK inhibitor -2%, Pf growth 96h inconclusive, Pf growth 48h -26%, CHX counter 46* and Shiga toxin inh 83*.
Screening COc1ccccc1OCCNC(=O)CCC(=O)N1CCOCC1 returned Pf growth 96h 10% and Pf growth 48h 2%.
`CCN(CC)S(=O)(=O)c1cc(NC(=O)[C@@H](NC(N)=O)C(C)C)ccc1C` gave LmPK inhibitor -1%, Pf growth 96h 0%, Pf growth 48h 3%, CHX counter -1 and Shiga toxin inh -21.
For Cc1[nH]c(=O)[nH]c(=O)c1NC(=O)c1sc2nc3c(C)cccc3cc2c1N the results were LmPK inhibitor -7%, Pf growth 96h 4.7µM*, Pf growth 48h 10%, CHX counter -4 and Shiga toxin inh -3.
